This note sets out measurements from PubChem BioAssay AID1240 (Sanford-Burnham Center for Chemical Genomics, 2008).

SMILES strings stand for the structures. Out of some 50,000 compounds screened, about 800 (1.6%) showed an effect of 50% or more. The entries come from a sample that favours strong results as a whole.

Sequence of Bcl-2-like protein 10 (Homo sapiens) (Q9HD36 whole entry, looked up): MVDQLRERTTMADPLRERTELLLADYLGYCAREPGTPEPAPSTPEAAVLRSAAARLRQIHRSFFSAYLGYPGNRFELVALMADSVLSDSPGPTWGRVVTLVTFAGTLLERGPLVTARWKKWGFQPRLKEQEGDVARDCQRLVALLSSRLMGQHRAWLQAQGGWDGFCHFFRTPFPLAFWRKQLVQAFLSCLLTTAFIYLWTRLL

The assay addresses Bcl-2-like protein 10 (Homo sapiens) (UniProt Q9HD36). Kind of assay: TR3 peptide-Bcl-B binding displacers, biochemical primary FP assay, phenotype converters (AID 1240).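 Note: 0% = Bcl-B with tracer peptide and DMSO and 100% = tracer peptide lacking Bcl-B.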 Particulars: GST-Bcl-B / FITC-TR3 peptide fluorescence polarization; stronger effect = higher value; compound at 3.75 mg/L.
For `CCc1ccc(OCC(=O)Nc2ccc(-c3nc4ccccc4o3)c(O)c2)cc1`, the displacement is 0.8%. Take `CC(=O)Nc1ccc(S(=O)(=O)N(Cc2ccccc2)C(C)C)cc1`: the displacement worked out at 130%. In the case of `Cc1ccc(S(=O)(=O)/N=C(\c2ccccc2)N(C)C)cc1` it was 13.2%. In the case of `Cc1cccc(N2C(=O)S/C(=C\c3ccccc3)C2=O)c1` it was 12.3%; in that of `Cc1cc(Br)ccc1NC(=O)c1ccc(C)c([N+](=O)[O-])c1`, 8.6%; in that of `CCOc1ccc(/C=C2/SC(NC(C)=O)=NC2=O)cc1OCC`, 54.6%. In the case of `COC(=O)C1=CNC=C(C(=O)OC)C1c1cccc(OCc2ccccc2)c1` it was 1.2%; in that of `CC(=O)N(C1=C(N2CCCCC2)C(=O)c2ccccc2C1=O)c1ccc(C)cc1`, 11.1%.

As to `O=C(Oc1ccc(Cl)cc1)c1cccc(S(=O)(=O)N2CCOCC2)c1`, the displacement amounted to -8.4%.

For the molecule `O=c1nc(/C=C/c2cc3c(cc2Br)OCO3)cc(C(F)(F)F)[nH]1`, the displacement is 115%. In the case of `Cc1ccc2nc(-c3ccc(OCC(=O)N/N=C/c4ccc([N+](=O)[O-])o4)cc3)cc(-c3ccccc3)c2c1` it was -16.7%; in that of `O=C(NC(=S)Nc1ccc(-c2nc3ccccc3o2)cc1)c1ccco1`, 11.6%. In the case of `COc1cccc(/C=N/NC(=O)c2cc(C)[nH]n2)c1OC` it was -9%; in that of `CCOC(=O)c1ccc(-n2c(C)cc(C=C3C(=O)c4ccccc4C3=O)c2C)cc1`, 11.9%; in that of `O/N=C/c1cn(-c2ccccc2)nc1-c1ccc(Cl)cc1`, -3.8%. Regarding `CCOc1ccc(/C=C2\C(=O)C(C(=O)OC)=C(C)N2c2ccc(F)cc2)cc1`, the displacement was found to be -6.6%. Turning to `CCN(CC)CCNC(=O)c1ccc(Cl)c(Cl)c1`, the displacement was -5.2%.

`O=C(/C=C/c1ccco1)Nc1nc2ccc(Br)cc2s1`: the displacement was determined as 59.2%. In the case of `C=CCc1ccccc1OCCn1cc(/C=C2/SC(=S)N(CC)C2=O)c2ccccc21` it was 11.6%; in that of `NC(=O)c1c(NC(=O)Nc2ccc(Cl)cc2)sc2c1CCCC2`, 0.8%; in that of `O=C(CSc1ncn[nH]1)c1ccc(Br)cc1`, 8.5%. In the case of `O=C1NC(=O)N(c2ccccc2)C(=O)/C1=C\c1ccc(-c2cccc([N+](=O)[O-])c2)o1` it was 39.3%. With `CC(=O)NC1=NC(=O)/C(=C/c2cc(Cl)ccc2OCc2c(F)cccc2Cl)S1`, the displacement turned out to be 112%.

As to `Cc1ccc(/C=C2\SC(=Nc3ccc(F)cc3)NC2=O)o1`, the displacement came out at 101%. As for `COc1ccc(-c2ccc(/C=C/C(=O)c3ccc(Cl)cc3)o2)cc1`, the displacement is -16.7%.

Consider `COc1ccc(CC(c2nc3ccccc3[nH]2)C(C)c2nc3ccccc3[nH]2)cc1` (centres undefined), for which the displacement came out at 8%. In the case of `COc1ccc(-c2nnc(SCC(=O)Nc3ccc(C)cc3Br)o2)cc1` it was 14.5%. As for `CCN(CC)CCCCOc1ccc(Cl)cc1C`, the displacement is -7.4%. With `Cc1ccc(-c2csc(/C(C#N)=C/c3ccsc3)n2)cc1`, the displacement is -5.9%.

Turning to `O=C(c1ccccc1)N1CCN(CCCc2ccccc2)CC1`, the displacement was determined as -9.4%. As for `COc1ccc(Cc2nc(-c3ccc(Cl)cc3)no2)cc1OC`, the displacement was 1.1%. In the case of `Cc1[nH]c2ccccc2c1/C=C/c1nc2ccccc2c(=O)n1Cc1ccccc1` it was -5.8%; in that of `C=CCN1C(=O)/C(=C\c2ccc(-c3cc(Cl)cc(Cl)c3)o2)SC1=S`, 1.7%; in that of `CCOC(=O)C1=C(C)N=c2s/c(=C\c3ccc(C(C)=O)cc3)c(=O)n2C1c1ccccc1` (centres undefined), 76.2%.

In the case of `CC(=O)NC1=NC(=O)/C(=C\c2ccc(Cl)cc2)S1`, the displacement was 133%. In the case of `CCOC(=O)c1c(N)sc(C(=O)Nc2ccccc2F)c1C` it was 12.7%; in that of `Cc1ccc(/C=C(/C#N)c2nc3ccc(C)cc3[nH]2)cc1`, 4.5%; in that of `Cc1cc(-n2c(C)cc(C=O)c2C)ccc1I`, -15.5%. For `Cn1c(/C=C/c2cn(Cc3ccccc3)c3ccccc23)nc2ccccc2c1=O`, the displacement was 17.3%.

`O=C(/C=C/c1ccc(-c2ccccc2[N+](=O)[O-])o1)c1cc2ccccc2o1`: the displacement was 44.1%. Turning to `O=C(Nc1ccc2nn(-c3ccc(Cl)cc3)nc2c1)c1ccccc1`, the displacement was -1.9%. In the case of `Cc1cc(N2C(=O)NC(=O)/C(=C\c3cn(C)c4ccccc34)C2=O)ccc1Br` it was 126%; in that of `CC(=O)Nc1ccc(S(=O)(=O)NC(=O)C23CC4CC(CC(C4)C2)C3)cc1`, 0.8%. In the case of `C/C(=N\N1CCN(c2ccccc2)CC1)c1ccc(F)cc1` it was -8.7%; in that of `N#CC(C#N)=C/C(=C/C(C#N)C#N)c1ccccc1`, 109%; in that of `CNC(=O)COc1ccc(C23CC4CC(CC(C4)C2)C3)cc1`, 1.4%. In the case of `Cc1nc2ccccc2n1C(=O)c1ccco1` it was -3.1%; in that of `O=C1C2C(c3ccc(Cl)cc3)OC3(C(=O)c4ccccc4C3=O)C2C(=O)N1c1ccc(F)c([N+](=O)[O-])c1` (centres undefined), 5.6%. For the molecule `O=C(C1CCCCC1)N1CCN=C1c1ccccc1`, the displacement is -1%. `CCOC(=O)C1=C(O)/C(=C/c2ccc([N+](=O)[O-])cc2)SC1=Nc1ccc(C)cc1`: the displacement came out at -3.1%. In the case of `COc1ccc(N2CC(C(=O)N/N=C/c3cccs3)CC2=O)cc1` (centres undefined) it was 65%; in that of `CCOc1cc(/C=C2\SC(=S)N(C)C2=O)ccc1O`, -6.7%. For the molecule `N#C/C(=C/C=C/c1ccco1)C(=O)Nc1cccc(Br)c1`, the displacement was found to be 59.3%. `O=C1C(Cl)=C(N2CCOCC2)C(=O)C(Cl)=C1/C=C/N1CCOCC1`: the displacement stood at 24.3%. Consider `COC(=O)C1=C(C)N(c2ccccc2)C(=O)/C1=C\c1ccc(C(=O)OC)cc1`, for which the displacement was determined as 130%. Turning to `Cc1nc(-c2ccccc2)nc2[nH]ccc(=O)c12`, the displacement was 11.9%. In the case of `CCOC(=O)c1c(NC(=O)CC2SC(N)=NC2=O)sc2c1CCCC2` (centres undefined) it was 6.3%; in that of `COc1ccc(Cl)cc1C(=O)Nc1nc(-c2ccc(Cl)cc2Cl)cs1`, 9.7%. With `CC(NC(=O)COc1ccc(/C=N/NS(=O)(=O)c2ccccc2)cc1)c1ccccc1` (centres undefined), the displacement was 4%. For the molecule `O=C(COc1ccc([N+](=O)[O-])cc1)Nc1ccc2nn(-c3ccc(F)cc3)nc2c1`, the displacement was 9%. In the case of `O=c1[nH]c(=S)[nH]c(O)c1C=Nc1cc(Cl)ccc1O` it was 3.2%; in that of `O=C(Nc1ccccc1C(=O)NCCCn1ccnc1)c1ccccc1`, 83.5%; in that of `CCOc1ccccc1C1Nc2ccccc2NC2=C1C(=O)CC(c1ccc(OC)c(OC)c1)C2` (centres undefined), 11.3%. In the case of `CCOC(=O)C1=C(O)/C(=C/c2ccc(F)cc2)SC1=Nc1ccccc1` it was -10.3%; in that of `COc1cc(/C=N/NC(=O)CSCc2ccc([N+](=O)[O-])cc2)cc(OC)c1OC`, 1.6%; in that of `COc1ccc(OC)c(/C=C2N=C(/C=C/c3ccccc3)OC/2=O)c1`, 9.6%. For `COc1cc(OC)c([N+](=O)[O-])cc1/C=C1/C(=O)NC(=O)N(c2ccc(Br)cc2)C1=O`, the displacement worked out at 8.8%.

`O=C(/C=C/c1ccc(-c2ccc(Cl)cc2Cl)o1)c1ccco1`: the displacement was 3.4%. In the case of `COc1ccc(OC)c(/C=N/NC(=O)CSc2ncccn2)c1` it was 1.1%. In the case of `COC(=O)C1=C(C)N(c2ccc(C)cc2)C(=O)/C1=C\c1ccc2c(c1)OCO2` it was 107%. In the case of `O=C1C(=O)N(c2nncs2)C(c2ccc(Cl)cc2)/C1=C(\O)c1ccc(F)cc1` (centres undefined) it was 20.8%; in that of `CCOc1ccc(/C=C2/C(=O)NC(=O)N(c3ccc(C)cc3)C2=O)cc1`, -9.7%; in that of `COc1ccccc1CC1S/C(=N\N=C\c2cccc([N+](=O)[O-])c2)NC1=O` (centres undefined), 12.9%. As to `CC(=O)Oc1ccc2c(C)c(C)c(=O)oc2c1`, the displacement is 6.4%. On to `COc1ccc(C2Nc3ccccc3C(=O)N2Cc2ccccc2)cc1Cn1nc(C)c(Br)c1C` (centres undefined), for which the displacement was 15.4%. Regarding `O=C(c1ccc(Br)cc1)N1CCN(c2nc3ccc([N+](=O)[O-])cc3s2)CC1`, the displacement is 3.2%. `O=C(O)CCCCCN1C(=O)C(O)=C(C(=O)/C=C/c2ccccc2)C1c1ccc([N+](=O)[O-])cc1` (centres undefined): the displacement is -4.6%. Turning to `O=C1NC(=O)C(=Cc2ccc(-c3cc(Cl)c([N+](=O)[O-])cc3Cl)o2)C(=O)N1`, the displacement was 81.2%.

`CC(C)C(=O)Nc1ccc(I)cc1Cl`: the displacement is 11.1%. In the case of `CC(=O)Nc1ccc2oc(-c3ccc4nc(NC(C)=O)sc4c3)nc2c1` it was -4.1%. In the case of `O=c1oc2cc([N+](=O)[O-])ccc2nc1/C=C(\O)c1cccs1` it was 94%.

In the case of `Cc1cc(/C=C2/NC(=O)NC2=O)c(C)n1-c1ccc(Cl)cc1`, the displacement was 10.7%. For `COc1ccc(/C=C2/C=C(c3ccc(OC)c(OC)c3)OC2=O)cc1OC`, the displacement amounted to 189%. `O=C(CCCN1C(=O)/C(=C\c2ccc(F)cc2)SC1=S)Nc1ccccc1O`: the displacement was -12.5%.

Turning to `Cc1oc2ccc(OC(C)C(=O)O)cc2c1C(=O)O` (centres undefined), the displacement was 14.7%. In the case of `CCOC(=O)C1=C(C)N=c2s/c(=C/c3ccc(Cl)cc3)c(=O)n2C1c1ccccc1` (centres undefined) it was 90.8%. In the case of `O=c1c(Oc2ccccc2Br)c(C(F)(F)F)oc2cc(O)ccc12`, the displacement stood at 3%. For `CC(C)(C)c1cc(C2=C(N3CCOCC3)C(=O)c3ccccc3C2=O)cc(C(C)(C)C)c1O`, the displacement came out at 11.6%. In the case of `CCC1=NN2C(=N)/C(=C/c3cccc(OCc4ccccc4F)c3)C(=O)N=C2S1` it was 6.1%; in that of `CC(=O)Oc1ccccc1/C=C1\C=C(c2ccc(C)cc2)OC1=O`, -0.2%; in that of `O=C(Nc1sc2c(c1C(=O)Nc1ccccn1)CCCCC2)c1ccccc1`, 95%. In the case of `CC1(C)CC(=O)C2=C(C1)Nc1ccccc1NC2c1cccc(Br)c1` (centres undefined) it was 2.4%.

Regarding `CCOC(=O)COc1ccc(/C=C2\C(=O)NC(=O)N(c3ccc(OC)cc3)C2=O)cc1OC`, the displacement came to 0.6%. In the case of `Cn1c(-n2c(CCN3C(=O)c4ccccc4C3=O)nc3ccccc3c2=O)nc2ccccc21` it was 66.3%; in that of `Cc1ccc2c(c1)C1C=CCC1C(c1ccc([N+](=O)[O-])cc1)N2` (centres undefined), 12.2%; in that of `CC(=O)Nc1ccc(I)cc1C`, -5%. As to `CCOC(=O)C1=C(O)/C(=C/c2ccc(O)cc2)SC1=Nc1ccc([N+](=O)[O-])cc1`, the displacement is -9.8%. Regarding `CCOc1ccccc1NC(=O)c1c(NC(=O)c2ccccc2Br)sc2c1CCCC2`, the displacement was -3.8%. In the case of `CCN1C(=O)/C(=C\c2ccc(OCc3cccc4ccccc34)cc2)SC1=S` it was 106%; in that of `Cc1ccccc1OCC(=O)N1CCCc2ccccc21`, -4.9%; in that of `O=C(CNc1ccc2ccccc2c1)N/N=C/c1ccc(Br)c([N+](=O)[O-])c1`, -4.4%. In the case of `Cc1ccc2c(nc3s/c(=C\c4cccc(Cl)c4Cl)c(=O)n32)c1C` it was -9.5%. For `COc1ccc(/C(C)=N/NC(=O)CN(c2ccc(C)cc2)S(=O)(=O)c2ccccc2)cc1OC`, the displacement came to 3.8%. In the case of `Cc1cc(C)c(C=C2C(=O)c3ccccc3C2=O)cc1C` it was -1.6%.
